Assay outcomes: PubChem BioAssay, several laboratories
Only some compounds are listed: those with a hit (about 11% of all), similar ones and a draw of the others.
Insulin prom up: MIN6 insulin promoter up-regulation | MIN6 insulin promoter-GFP reporter, high-content imaging; active compounds read high | z-score at 5 µM | hit rate 0.3% among 190,000 | AID 1625;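 active means z-score above 3 at 5 µM with at least 500 cells counted in the well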
Autophagy HCS: alters autophagy in cells | MEF GFP-LC3 puncta imaging; test concentration mostly 10 µM | calls only at 10 µM (by protocol) | hit rate 0.98% among 190,000 | AID 463193;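 active means percentage of spot-positive cells more than 3 SD above its plate mean, without a fluorescence outlier flag or 80% toxicity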;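 further: spot-positive cell cutoff set from DMSO-treated cells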
WT yeast gro inh: growth inhibition of WT yeast, mitochondrial fusion screen | mitochondrial fusion phenotypic screen, WT strain | hit rate 2.1% among 190,000 | AID 1362 | inhibition, % at 10 µM; in the data active means inhibition above about 58%; tested in S. cerevisiae
INS promoter inh: TRM-6 insulin promoter activity inhibition; inhibition, % at 2 µM; hit rate 0.9% among 130,000; TRM-6 cells (human fetal islet line), insulin promoter-eGFP reporter, imaging; reporter expression induced with tamoxifen;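 active means inhibition above the mean plus 3 SD, with well images judged a real hit on visual review, cut at about 60% in these data, passing the limit was not always enough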
L major viab: reduces viability of Leishmania major promastigotes; resazurin fluorescence viability; inhibition, % at 10 µM; hit rate 9% among 200,000; in the data active means inhibition above about 50%;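 further: promastigotes grown with compound for 44 hours at 28 °C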
Active calls of the source: *.

Screening CC(C)c1c(Cl)c(O)c(-c2ccccc2)c(=O)n1-c1ccc(F)cc1 returned Insulin prom up 0.01, Autophagy HCS inactive, WT yeast gro inh -1 and L major viab -6.
CCN(CC)S(=O)(=O)c1cccc(C(=O)NC(Cc2c[nH]c3ccccc23)c2nnc3n2CCC3)c1 (stereo unspecified) was read as Insulin prom up 0.58, Autophagy HCS inactive, WT yeast gro inh 1, INS promoter inh 8 and L major viab 63*.
For NC(=O)CSc1nc2c(sc3ccccc32)c(=O)n1CCCC(=O)NCC1CCCO1 (stereo unspecified) the results were Insulin prom up -0.31.
`CCOC(=O)c1sc(=S)n(C)c1NC(=O)c1ccccc1Cl` gave Insulin prom up 0.37, Autophagy HCS inactive, WT yeast gro inh 26 and L major viab -4.
Screening Cc1cc2cc(CN(CC3CCCO3)C(=S)Nc3ccccc3)c(=O)[nH]c2cc1C (stereo unspecified) returned Insulin prom up inconclusive, Autophagy HCS inactive, WT yeast gro inh 12, INS promoter inh -22 and L major viab 68*.
COC(=O)NNC(=O)c1ccc(C)c(Br)c1 was read as Insulin prom up 0.56, Autophagy HCS inactive, WT yeast gro inh -29, INS promoter inh 12 and L major viab -3.
`Cc1ccc(CN2CCCC(CO)(Cc3ccccc3C)C2)s1` (stereo unspecified) gave Insulin prom up -0.56, Autophagy HCS inactive, WT yeast gro inh 15 and L major viab 66*.
Screening COC(=O)c1c[nH]n2c(=O)cc(CCl)nc12 returned Insulin prom up 0.75, Autophagy HCS inactive, WT yeast gro inh 2, INS promoter inh 23 and L major viab -9.
`O=C(Nc1ccc(Cl)cc1Cl)NC1CCN(S(=O)(=O)c2ccc(F)cc2)CC1` gave Insulin prom up -0.12.
CCn1c2ccccc2c2cc(NC(=O)COC(=O)c3cccc(S(=O)(=O)NC)c3)ccc21 was read as Insulin prom up 0.79, Autophagy HCS inactive, WT yeast gro inh -23, INS promoter inh 9 and L major viab 66*.
Screening CCOC(=O)c1c(NC(=O)Cn2nc([N+](=O)[O-])c(Br)c2C)sc2c1CCC(C)C2 (stereo unspecified) returned Insulin prom up -0.32, Autophagy HCS inactive, WT yeast gro inh -9, INS promoter inh 42 and L major viab 0.
Screening CC(C)Oc1ccccc1OCCCOc1cccc2cccnc12 returned Autophagy HCS inactive, WT yeast gro inh 81*, INS promoter inh -10 and L major viab 23.
`C=C(C)COc1ccc(-c2[nH]ncc2-c2ccc(Br)cc2)c(O)c1` gave Insulin prom up 0.7, Autophagy HCS inactive, WT yeast gro inh 95*, INS promoter inh -50 and L major viab 1.
For COC(=O)C1CCN(S(=O)(=O)Cc2ccccc2)CC1 the results were Insulin prom up -0.61, Autophagy HCS inactive, WT yeast gro inh -11 and L major viab -7.
For CC1CCCN(C(=O)CSc2cnc3ccccc3n2)C1 (stereo unspecified) the results were Insulin prom up 0.11, Autophagy HCS inactive, WT yeast gro inh 7, INS promoter inh 17 and L major viab -1.
`COc1cc(OC)cc(C(=O)/C=C2\Sc3ccccc3N2C)c1` gave Insulin prom up 0.26, Autophagy HCS inactive, WT yeast gro inh -6 and L major viab 3.
`N#Cc1ccc(OCC(=O)N/N=C/C2CC=CCC2)cc1` (stereo unspecified) gave Insulin prom up 0.29, Autophagy HCS inactive, WT yeast gro inh 7 and L major viab -6.
COc1ccccc1NC(c1cccnc1)c1ccc2cccnc2c1O (stereo unspecified) was read as Insulin prom up 0.1, Autophagy HCS inactive, WT yeast gro inh -9 and L major viab 3.
CC(C)(C)N=C1NN=C(c2cc3ccccc3o2)CS1 was read as Insulin prom up -0.45, Autophagy HCS inactive, WT yeast gro inh 67* and L major viab -6.
Screening COc1ccc2c(=O)c3c(=O)n(Cc4ccco4)c(C(C)C)nc3oc2c1 returned Insulin prom up 0.1, Autophagy HCS inactive, WT yeast gro inh 7, INS promoter inh -6 and L major viab 9.
`CC(C)N1CSC(=S)N(Cc2ccccc2)C1` gave Insulin prom up 1.2, Autophagy HCS inactive, WT yeast gro inh 23 and L major viab 75*.
For COc1ccc(C2=NN(C3=NN=C(N)Cc4ncnn43)C(O)(C(F)(F)F)C2)cc1 (stereo unspecified) the results were Insulin prom up -0.28, Autophagy HCS inactive, WT yeast gro inh 0 and L major viab -5.
For CC1CN(C(=O)COC(=O)c2ccc(N(C)C)cc2)CC(C)O1 (stereo unspecified) the results were Insulin prom up 0.05, Autophagy HCS inactive, WT yeast gro inh -1, INS promoter inh -35 and L major viab -7.
Screening COCCN(C(=S)Nc1ccc(OC)cc1)C(C)c1cccs1 (stereo unspecified) returned Insulin prom up -0.21, Autophagy HCS inactive, WT yeast gro inh 28, INS promoter inh -30 and L major viab 2.
Cc1cc(/C=C2/SC(=O)NC2=O)c(C)n1-c1ccc(N2CCOCC2)cc1 was read as Insulin prom up -0.08, Autophagy HCS inactive, WT yeast gro inh 11, INS promoter inh 39 and L major viab 57*.
For CCN(c1ccccc1)S(=O)(=O)c1ccc(OC)c(NC(=O)Cn2cnc3c2c(=O)n(C)c(=O)n3C)c1 the results were Insulin prom up -0.57, Autophagy HCS inactive, WT yeast gro inh 3, INS promoter inh 56 and L major viab 61*.
For C=CCc1ccc(OCCOCCNCCOC)c(OC)c1 the results were Insulin prom up -0.48, Autophagy HCS inactive, WT yeast gro inh -31, INS promoter inh -6 and L major viab 99*.
CCOC(=O)C(=O)NNc1ccc(C)cc1 was read as Insulin prom up 0.76, Autophagy HCS inactive, WT yeast gro inh 62* and L major viab 3.
`Clc1cccc(Cl)c1Cn1ccc(C2CC2)n1` gave Insulin prom up 1.3, Autophagy HCS inactive, WT yeast gro inh -11 and L major viab 3.
CC(Cc1cccs1)NC(=S)Nc1ccc(F)cc1 (stereo unspecified) was read as Insulin prom up -0.1, Autophagy HCS inactive, WT yeast gro inh 15, INS promoter inh -84 and L major viab 51*.
Screening CCCCn1c2ccccc2c2nnc(SCC(=O)NC3=NN=C(c4ccccc4)CS3)nc21 returned Insulin prom up -0.93, Autophagy HCS inactive, WT yeast gro inh 60* and L major viab 15.
Cc1c(N2C(=O)C3C4C=CC(C4)C3C2=O)c(=O)n(-c2ccccc2)n1C (stereo unspecified) was read as Insulin prom up 0.59.
CC(OC(=O)C1=COCCO1)C(=O)Nc1cc(S(=O)(=O)N2CCCCC2)ccc1Cl (stereo unspecified) was read as Insulin prom up -0.49, Autophagy HCS inactive, WT yeast gro inh 11, INS promoter inh 11 and L major viab 9.
`CCn1c(/C=C/N(C(C)=O)c2ccccc2)[n+](CC)c2ccc(Cl)cc21` gave Insulin prom up 0.38, Autophagy HCS inactive, WT yeast gro inh 1, INS promoter inh 50 and L major viab 18.
